Source: PubChem BioAssay (NCI)
The panel holds about 79,000 compounds, 15% with a hit somewhere; the sample as a whole holds those more often. Calls of active or inactive are those of the source. No stated cut-off is given here; in the data, active means growth inhibition above about 70%; inactive means the rest.

Tests used:
[1] = NCI Yeast Anticancer Drug Screen. Data for the rad52 strain (AID 147);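 further: 0% = growth of vehicle-treated control cultures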; settings: S. cerevisiae rad52 mutant growth inhibition, stronger effect = higher value
How it was run: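 Inhibition of yeast growth, referenced to vehicle controls, was the measured output for a strain with defective DNA damage repair.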

[2] = NCI Yeast Anticancer Drug Screen. Data for the wt1 strain (AID 149);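 further: 0% = growth of vehicle-treated wt1 cultures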; settings: S. cerevisiae wt1 strain (SPY 50644) growth inhibition, stronger effect = higher value
How it was run: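 Yeast wt1 strain exposed to compounds; growth inhibition measured relative to vehicle-treated controls.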

[3] = NCI Yeast Anticancer Drug Screen. Data for the rad50EPP+ strain (AID 151);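 further: 0% = growth of vehicle-treated control cultures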; settings: S. cerevisiae rad50 mutant strain, stronger effect = higher value
How it was run: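 Genetically defined yeast (rad50EPP+, DNA damage repair alteration) is grown with compound, and inhibition of growth is expressed relative to vehicle-treated controls.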

[4] = NCI Yeast Anticancer Drug Screen. Data for the mgt1 strain (AID 153); settings: S. cerevisiae mgt1 mutant growth inhibition, stronger effect = higher value
How it was run: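 In the mgt1 strain, test compounds were added and growth inhibition was determined relative to vehicle-treated controls.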

[5] = NCI Yeast Anticancer Drug Screen. Data for the rad50 strain (AID 155);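 further: 0% = growth of vehicle-only cultures of the same strain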; settings: S. cerevisiae rad50 strain growth inhibition, stronger effect = higher value
How it was run: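 Yeast carrying a defined DNA repair defect were exposed to test compounds, and growth was compared with vehicle-treated controls to give percent inhibition.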

[6] = NCI Yeast Anticancer Drug Screen. Data for the mec2-1 strain (AID 157); settings: S. cerevisiae mec2-1 strain, stronger effect = higher value
How it was run: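 Each compound was tested on mec2-1 yeast, a strain altered in DNA damage repair or cell cycle control. Growth inhibition is reported relative to vehicle.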

[7] = NCI Yeast Anticancer Drug Screen. Data for the rad14 strain (AID 159);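 further: 0% = growth of vehicle-treated control cultures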; settings: S. cerevisiae rad14 strain growth inhibition, stronger effect = higher value
How it was run: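 Yeast cells carrying a defined DNA-repair defect were exposed to compounds, and growth inhibition was calculated relative to vehicle-treated control cultures.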

[8] = NCI Yeast Anticancer Drug Screen. Data for the sgs1 mgt1 strain (AID 161);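 further: 0% = growth of cultures given vehicle only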; settings: S. cerevisiae sgs1 mgt1 strain, stronger effect = higher value
How it was run: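 Test agents were incubated with a DNA-repair-mutant yeast strain. Growth was then read and compared against vehicle-treated controls.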

[9] = NCI Yeast Anticancer Drug Screen. Data for the CLN2oe strain (AID 163);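 further: 0% = growth of vehicle-only control cultures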; settings: S. cerevisiae CLN2oe strain, stronger effect = higher value
How it was run: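 First, the altered yeast strain was treated with each compound; second, its growth was measured; finally, inhibition was derived by comparison with vehicle controls.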

[10] = NCI Yeast Anticancer Drug Screen. Data for the cln2 rad14 strain (AID 165);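 further: 0% = growth equal to vehicle treated cultures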; settings: S. cerevisiae cln2 rad14 strain, stronger effect = higher value
How it was run: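 Test compounds were added to cln2 rad14 yeast cultures; inhibition of growth was then determined by comparison with vehicle treatment.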

[11] = NCI Yeast Anticancer Drug Screen. Data for the bub3 strain (AID 167); settings: S. cerevisiae bub3 mutant strain, stronger effect = higher value
How it was run: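 Compounds were applied to a genetically altered yeast strain carrying a cell-cycle control defect. Growth inhibition was scored against vehicle-treated controls.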

[12] = NCI Yeast Anticancer Drug Screen. Data for the mlh1 strain (AID 171);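 further: 0% = growth of vehicle-treated control cultures of the same strain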; settings: S. cerevisiae mlh1 strain growth inhibition, stronger effect = higher value
How it was run: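 Inhibition values reflect reduced yeast growth in the presence of compound, referenced to vehicle controls, using a strain chosen for its alteration in DNA repair or cell cycle control.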

[13] = NCI Yeast Anticancer Drug Screen. Data for the sgs1 strain (AID 173);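 further: 0% = growth of vehicle-only control cultures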; settings: S. cerevisiae sgs1 mutant, stronger effect = higher value
How it was run: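 Vehicle-treated cultures served as reference for growth inhibition of a yeast strain altered in DNA damage repair or cell cycle control after compound exposure.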

[14] = NCI Yeast Anticancer Drug Screen. Data for the mlh1 rad18 strain (AID 175); settings: S. cerevisiae mlh1 rad18 strain growth inhibition, stronger effect = higher value
How it was run: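 Inhibition values reflect reduced growth of mutant yeast versus vehicle-treated controls following compound exposure; the mutations affect DNA damage repair.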

[15] = NCI Yeast Anticancer Drug Screen. Data for the rad18 strain (AID 177); settings: S. cerevisiae rad18 mutant growth inhibition, stronger effect = higher value
How it was run: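 Steps: expose repair-mutant yeast to compound; measure growth; express as inhibition relative to vehicle control.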

[16] = at 5.0 µM (retest, dose inferred, filed as 0.5)
[17] = at 50.0 µM (retest, dose inferred, filed as 5.0)

Measured: growth inhibition

CCC(/C=C/c1ccccc1)=N\Nc1ccc(Cl)c(Cl)c1
inactive: [1]; at 1.2 µM 7% | [1]; at 3.7 µM 11% | [1]; at 11.0 µM 17% | [2]; at 1.2 µM 0% | [2]; at 3.7 µM -3% | [2]; at 11.0 µM -4% | [2]; at 33.0 µM 24% | [3]; at 1.2 µM 9% | [3]; at 3.7 µM 20% | [3]; at 11.0 µM 28% | [3]; at 33.0 µM 29% | [3]; at 100.0 µM 29% | [4]; at 1.2 µM -3% | [4]; at 3.7 µM 4% | [4]; at 11.0 µM -4% | [4]; at 33.0 µM -3% | [5]; at 1.2 µM 26% | [5]; at 3.7 µM 36% | [5]; [16] 7% | [5]; at 11.0 µM 22% | [6]; at 1.2 µM -2% | [6]; at 3.7 µM -1% | [6]; [16] -1% | [6]; at 11.0 µM -5% | [6]; at 33.0 µM 22% | [7]; at 1.2 µM 2% | [7]; at 3.7 µM 0% | [7]; at 11.0 µM -6% | [7]; at 33.0 µM 10% | [8]; [16] 3% | [9]; at 1.2 µM -2% | [9]; at 3.7 µM -8% | [9]; at 11.0 µM -9% | [9]; at 33.0 µM 36% | [10]; [16] 1% | [11]; at 1.2 µM -2% | [11]; at 3.7 µM 2% | [11]; [16] 2% | [11]; at 11.0 µM 14% | [12]; at 1.2 µM -4% | [12]; at 3.7 µM -2% | [12]; at 11.0 µM 0% | [12]; at 33.0 µM 39% | [13]; at 1.2 µM -3% | [13]; at 3.7 µM -17% | [13]; at 11.0 µM 17% | [13]; at 33.0 µM 67% | [14]; [16] 9% | [15]; at 1.2 µM 6% | [15]; at 3.7 µM 16% | [15]; at 11.0 µM 8% | [15]; at 33.0 µM 43%
active: [1]; at 33.0 µM 87% | [1]; at 100.0 µM 92% | [2]; at 100.0 µM 93% | [4]; at 100.0 µM 95% | [5]; at 33.0 µM 89% | [5]; [17] 89% | [5]; at 50.0 µM 95.5% | [5]; at 100.0 µM 91% | [6]; [17] 81% | [6]; at 50.0 µM 72.5% | [6]; at 100.0 µM 92% | [7]; at 100.0 µM 94% | [8]; [17] 74% | [8]; at 50.0 µM 82.5% | [9]; at 100.0 µM 89% | [10]; [17] 71% | [10]; at 50.0 µM 85.7% | [11]; at 33.0 µM 85% | [11]; [17] 93% | [11]; at 50.0 µM 94.3% | [11]; at 100.0 µM 91% | [12]; at 100.0 µM 94% | [13]; at 100.0 µM 95% | [14]; [17] 93% | [14]; at 50.0 µM 91.3% | [15]; at 100.0 µM 95%
